From the supplement of paper PMC10849652
Targets with a hit are over-represented here; the source holds about 8,800 in all. About 0.5% of all pairs of compound and target were hits. A number with no mark means an inactive call.

Key:
Experiment in all cases: log2 fold change, soluble protein after heating vs DMSO (PISA); higher = thermal stabilisation; K562 lysate, 10 uM; active = over 0.2 and 3.5 SD of the protein, either way, in both replicates (recomputed)
[1] = compound: CC(=O)c1cnc2ccc(-c3cc(Cl)c(O)c(Cl)c3)nc2c1N[C@H]1CC[C@H](CN(C)C)CC1
Procedure, shortened: (§1)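 Soluble protein was defined as the supernatant remaining after 21,000xg for 90 min, following pooling of heated aliquots and adjustment to 0.5% NP-40 at 4°C. Before that, crude K562 extract at 1 mg/mL protein in PBS pH 7.4 with 1 mM MgCl2 was treated with 10 μM compound for 30 min and heated for 3 min across 48°C-58°C. Quantification used TMTpro 16plex LC-MS/MS with channel sums equalised, and values are log-two fold changes in thermal stability relative to solvent controls from duplicates.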

ralimetinib = compound: CC(C)(C)Cn1c(N)nc2ccc(-c3[nH]c(C(C)(C)C)nc3-c3ccc(F)cc3)nc21 [ralimetinib]
Procedure, shortened: as §1

[2] = compound: CC(C)(O)CC(=O)NCCn1ccc2ncnc(Nc3ccc(Oc4cccc(C(F)(F)F)c4)c(Cl)c3)c21
Procedure, shortened: as §1

[3] = compound: CC(C)C1=C2N=C(C=C(N2N=C1)NCC3=CC=CC=C3)NCCCCCCN
Procedure, shortened: as §1

[4] = compound: CC1=C(C(CC(=O)N1)C2=CC=C(C=C2)C(F)(F)F)C(=O)NC3=C(C=C4C(=C3)C=NN4)F
Procedure, shortened: as §1

[5] = compound: CC1=C(C2=C(C=C1)C(=O)C3=CC=CC=C3N2CCCN)C
Procedure, shortened: as §1

[6] = compound: CC1=C(C=C(C=C1)NC(=O)C2=CC(=CC=C2)C(C)(C)C#N)NC3=CC4=C(C=C3)N=CN(C4=O)C
Procedure, shortened: as §1

[7] = compound: CC1=C(C=C(C=C1)NC(=O)C2=CC(=CC=C2)N(C)C)NC(=O)C3=CC=C(C=C3)O
Procedure, shortened: as §1

[8] = compound: CC1=CC=C(C=C1)SC2=C3C=C(SC3=CN=C2)C(=O)N
Procedure, shortened: as §1

vemurafenib = compound: CCCS(=O)(=O)Nc1ccc(F)c(C(=O)c2c[nH]c3ncc(-c4ccc(Cl)cc4)cc23)c1F [vemurafenib]
Procedure, shortened: as §1

[9] = compound: CCCS(=O)(=O)Nc1ccc(F)c(C(=O)c2c[nH]c3ncc(Cl)cc23)c1F
Procedure, shortened: as §1

[10] = compound: CC[C@@H]1C(=O)N(C)c2cnc(Nc3ccc(C(=O)NC4CCN(C)CC4)cc3OC)nc2N1C1CCCC1
Procedure, shortened: as §1

volasertib = compound: CC[C@@H]1C(=O)N(C)c2cnc(Nc3ccc(C(=O)N[C@H]4CC[C@H](N5CCN(CC6CC6)CC5)CC4)cc3OC)nc2N1C(C)C [volasertib]
Procedure, shortened: as §1

[11] = compound: CCn1c(C(=O)N(C2CC2)C2CC2)cc2c3c(ncn3C)c(Nc3cc(C)n(C)n3)nc21
Procedure, shortened: as §1

saracatinib = compound: CN1CCN(CCOc2cc(OC3CCOCC3)c3c(Nc4c(Cl)ccc5c4OCO5)ncnc3c2)CC1 [saracatinib]
Procedure, shortened: as §1

sotrastaurin = compound: CN1CCN(c2nc(C3=C(c4c[nH]c5ccccc45)C(=O)NC3=O)c3ccccc3n2)CC1 [sotrastaurin]
Procedure, shortened: as §1

[12] = compound: CCn1cc(-c2ccnc3[nH]c(-c4cccc(CN(C)C)c4)cc23)c(-c2ccc(NC(=O)N(C)C)cc2)n1
Procedure, shortened: as §1

[13] = compound: CN1CCC(CNc2ccc3ncc(-c4cccc(OC(F)(F)F)c4)n3n2)CC1
Procedure, shortened: as §1

ibrutinib = compound: C=CC(=O)N1CCC[C@@H](n2nc(-c3ccc(Oc4ccccc4)cc3)c3c(N)ncnc32)C1 [ibrutinib]
Procedure, shortened: as §1

barasertib = compound: CCN(CCCOc1ccc2c(Nc3cc(CC(=O)Nc4cccc(F)c4)[nH]n3)ncnc2c1)CCOP(=O)(O)O [barasertib]
Procedure, shortened: as §1

Chain of UniProt P42768 (P42768 whole entry, looked up): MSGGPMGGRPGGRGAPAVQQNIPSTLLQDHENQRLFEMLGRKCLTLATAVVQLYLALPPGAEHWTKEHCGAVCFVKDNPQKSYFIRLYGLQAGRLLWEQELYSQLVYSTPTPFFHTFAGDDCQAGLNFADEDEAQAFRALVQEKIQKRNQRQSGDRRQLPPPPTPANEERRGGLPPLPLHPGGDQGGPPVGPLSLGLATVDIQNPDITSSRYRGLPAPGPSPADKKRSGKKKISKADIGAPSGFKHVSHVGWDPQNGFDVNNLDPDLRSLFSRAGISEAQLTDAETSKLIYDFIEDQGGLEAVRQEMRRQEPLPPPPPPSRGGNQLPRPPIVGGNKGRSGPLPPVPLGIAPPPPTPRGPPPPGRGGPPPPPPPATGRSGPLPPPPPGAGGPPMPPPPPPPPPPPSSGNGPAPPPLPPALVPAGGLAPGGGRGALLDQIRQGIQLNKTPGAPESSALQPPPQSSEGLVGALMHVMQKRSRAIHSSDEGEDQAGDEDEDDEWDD
Chain of UniProt Q8IUH5 (Q8IUH5 whole entry, looked up): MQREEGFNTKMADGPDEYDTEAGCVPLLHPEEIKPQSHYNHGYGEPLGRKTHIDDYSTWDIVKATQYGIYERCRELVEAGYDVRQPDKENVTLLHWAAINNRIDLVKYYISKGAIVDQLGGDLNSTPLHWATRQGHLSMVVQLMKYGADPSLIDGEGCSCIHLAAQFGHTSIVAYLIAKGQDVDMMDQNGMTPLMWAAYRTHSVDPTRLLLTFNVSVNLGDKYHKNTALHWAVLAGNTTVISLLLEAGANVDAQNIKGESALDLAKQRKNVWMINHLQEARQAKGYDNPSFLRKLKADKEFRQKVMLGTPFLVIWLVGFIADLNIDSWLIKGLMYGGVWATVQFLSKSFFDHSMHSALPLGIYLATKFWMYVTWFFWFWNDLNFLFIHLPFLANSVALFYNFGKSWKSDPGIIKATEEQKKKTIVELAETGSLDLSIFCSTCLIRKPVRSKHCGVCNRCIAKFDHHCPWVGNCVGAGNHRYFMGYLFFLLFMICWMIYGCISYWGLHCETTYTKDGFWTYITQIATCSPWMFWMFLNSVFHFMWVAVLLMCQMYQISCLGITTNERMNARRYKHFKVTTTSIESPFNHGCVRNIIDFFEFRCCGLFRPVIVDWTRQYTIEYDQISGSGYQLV
Chain of UniProt Q15776 (Q15776 whole entry, looked up): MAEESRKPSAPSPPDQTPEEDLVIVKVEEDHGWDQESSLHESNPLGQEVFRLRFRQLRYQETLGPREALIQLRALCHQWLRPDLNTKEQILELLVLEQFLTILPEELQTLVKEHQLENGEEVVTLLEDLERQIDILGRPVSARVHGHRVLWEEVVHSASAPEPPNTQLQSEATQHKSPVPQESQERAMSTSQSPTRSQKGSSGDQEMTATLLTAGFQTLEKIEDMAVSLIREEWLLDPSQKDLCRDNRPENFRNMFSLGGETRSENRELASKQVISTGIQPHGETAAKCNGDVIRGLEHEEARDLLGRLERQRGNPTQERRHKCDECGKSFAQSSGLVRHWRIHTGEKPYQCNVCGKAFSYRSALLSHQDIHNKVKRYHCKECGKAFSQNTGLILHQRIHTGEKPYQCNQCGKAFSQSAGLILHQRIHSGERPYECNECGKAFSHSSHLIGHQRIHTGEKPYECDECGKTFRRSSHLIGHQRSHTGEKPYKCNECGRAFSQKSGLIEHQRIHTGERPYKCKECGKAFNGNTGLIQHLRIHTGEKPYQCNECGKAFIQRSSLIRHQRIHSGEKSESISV
Chain of UniProt Q9Y6I7 (Q9Y6I7 whole entry, looked up): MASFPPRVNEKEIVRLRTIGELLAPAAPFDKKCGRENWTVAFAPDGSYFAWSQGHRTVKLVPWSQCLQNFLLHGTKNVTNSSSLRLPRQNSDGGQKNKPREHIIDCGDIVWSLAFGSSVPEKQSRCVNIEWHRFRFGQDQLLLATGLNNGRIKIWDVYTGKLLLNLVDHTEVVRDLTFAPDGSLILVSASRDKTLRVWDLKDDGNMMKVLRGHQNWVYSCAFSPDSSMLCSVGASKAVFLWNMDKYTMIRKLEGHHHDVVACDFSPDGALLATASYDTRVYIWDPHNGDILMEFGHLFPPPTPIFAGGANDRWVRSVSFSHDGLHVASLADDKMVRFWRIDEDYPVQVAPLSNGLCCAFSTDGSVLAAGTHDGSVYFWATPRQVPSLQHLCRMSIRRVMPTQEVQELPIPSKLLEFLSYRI
Chain of UniProt Q5MNZ9 (Q5MNZ9 whole entry, looked up): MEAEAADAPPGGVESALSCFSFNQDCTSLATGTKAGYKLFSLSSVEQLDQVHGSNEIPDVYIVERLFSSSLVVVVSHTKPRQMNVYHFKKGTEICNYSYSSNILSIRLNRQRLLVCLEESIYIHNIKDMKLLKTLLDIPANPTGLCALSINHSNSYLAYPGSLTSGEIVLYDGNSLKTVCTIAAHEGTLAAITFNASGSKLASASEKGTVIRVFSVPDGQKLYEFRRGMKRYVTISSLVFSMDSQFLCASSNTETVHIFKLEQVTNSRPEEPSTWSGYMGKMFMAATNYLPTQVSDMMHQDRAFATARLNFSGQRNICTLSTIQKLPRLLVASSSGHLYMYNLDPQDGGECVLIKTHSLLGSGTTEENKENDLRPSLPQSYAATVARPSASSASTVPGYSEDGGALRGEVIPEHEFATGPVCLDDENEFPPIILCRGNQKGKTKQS
Chain of UniProt Q16670 (Q16670 whole entry, looked up): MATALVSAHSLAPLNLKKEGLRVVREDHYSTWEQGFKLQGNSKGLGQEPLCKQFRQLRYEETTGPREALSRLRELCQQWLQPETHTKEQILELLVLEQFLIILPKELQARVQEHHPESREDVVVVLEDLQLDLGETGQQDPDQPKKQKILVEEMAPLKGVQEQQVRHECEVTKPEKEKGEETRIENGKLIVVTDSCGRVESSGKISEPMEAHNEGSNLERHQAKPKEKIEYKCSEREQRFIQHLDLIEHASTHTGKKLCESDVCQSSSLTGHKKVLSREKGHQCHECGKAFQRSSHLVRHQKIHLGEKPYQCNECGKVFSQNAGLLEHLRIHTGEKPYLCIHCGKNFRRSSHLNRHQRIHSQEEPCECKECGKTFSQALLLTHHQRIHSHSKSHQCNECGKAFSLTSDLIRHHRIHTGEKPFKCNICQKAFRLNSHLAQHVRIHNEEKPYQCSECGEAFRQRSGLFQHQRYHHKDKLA

| Target | log2 fold change [1] | log2 fold change (ralimetinib) | log2 fold change [2] | log2 fold change [3] | log2 fold change [4] | log2 fold change [5] | log2 fold change [6] | log2 fold change [7] | log2 fold change [8] | log2 fold change (vemurafenib) | log2 fold change [9] | log2 fold change [10] | log2 fold change (volasertib) | log2 fold change [11] | log2 fold change (saracatinib) | log2 fold change (sotrastaurin) | log2 fold change [12] | log2 fold change [13] | log2 fold change (ibrutinib) | log2 fold change (barasertib) |
| --- | --- | --- | --- | --- | --- | --- | --- | --- | --- | --- | --- | --- | --- | --- | --- | --- | --- | --- | --- | --- |
| ZKSCAN8 (UniProt Q15776) | 0.514 (active) | -0.021 | -0.002 | 0.229 | 0.098 | 0.008 | -0.008 | 0.04 | -0.054 | 0.049 | -0.173 | -0.019 | -0.17 | -0.001 | 0.028 | 0.027 |  |  |  |  |
| ZDHHC17 (UniProt Q8IUH5) | -0.063 | 0.077 | 0.047 |  | -0.001 | 0.161 | -0.171 | -0.067 | -0.032 | 0.058 | 0.047 | 0.077 | -0.071 | 0.166 | 0.205 | 0.117 | -0.346 | 0.141 |  |  |
| WIPI1 (UniProt Q5MNZ9) | -0.062 | 0.002 | 0.019 | -0.008 | 0.1 | -0.023 | -0.005 | -0.009 | -0.033 |  | 0.044 | 0.119 | -0.014 | -0.043 | 0.025 | -0.074 | -0.079 | 0.022 | 0.098 | 0.04 |
| ZSCAN26 (UniProt Q16670) |  |  |  |  |  |  | 0.007 |  |  |  |  |  |  |  |  | -0.239 |  |  |  |  |
| WSB1 (UniProt Q9Y6I7) |  | 0.08 | -0.006 |  |  | -0.037 |  | -0.028 |  |  |  |  |  | 0.105 | -0.159 |  | 0.078 | 0.08 |  |  |
| WAS (UniProt P42768) |  |  |  | -0.01 | 0.071 | 0.143 |  |  |  |  |  | 0.043 |  |  | -0.136 |  | 0.007 | 0.019 | -0.06 | 0.046 |
